# According to paper PMC7862700, “An all-to-all approach to the identification of sequence-specific readers for epigenetic DNA modifications on cytosine”:
# Assays:
# Assay in all cases: DAPPL (digital affinity profiling via proximity ligation, sequencing); 10 mM Tris-HCl pH 7.5, 50 mM NaCl, 1 mM DTT, 4% glycerol, room temperature, 30 min; GST-TFs on glutathione beads, 16-mer random dsDNA library, 0.1% formaldehyde crosslink after washing; high values mean tight binding
# Settings in all cases: protein: recombinant; tags: N-terminal GST; dsDNA, one strand shown
# FLI1 = target: T1, FLI1 (Homo sapiens, UniProt Q01543 1-452)
# T1 sequence: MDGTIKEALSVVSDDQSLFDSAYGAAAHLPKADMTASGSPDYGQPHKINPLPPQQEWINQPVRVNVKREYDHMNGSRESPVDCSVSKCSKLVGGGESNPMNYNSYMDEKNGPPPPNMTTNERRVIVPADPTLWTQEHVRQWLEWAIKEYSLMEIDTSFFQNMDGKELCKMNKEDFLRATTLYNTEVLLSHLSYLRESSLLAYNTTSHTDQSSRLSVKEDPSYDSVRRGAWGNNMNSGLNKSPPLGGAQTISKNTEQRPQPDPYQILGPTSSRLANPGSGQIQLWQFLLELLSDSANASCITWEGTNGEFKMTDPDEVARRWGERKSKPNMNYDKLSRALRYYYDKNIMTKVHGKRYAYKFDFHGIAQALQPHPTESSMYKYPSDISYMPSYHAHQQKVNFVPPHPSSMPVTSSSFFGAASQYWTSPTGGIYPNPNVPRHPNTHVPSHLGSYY
# In short: (§1)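 After expression in yeast as GST fusions, human transcription factors were bound to glutathione beads, DNA-barcoded and mixed with a tag-only sample. The pools were incubated with 200 nmole of a 16-mer random double-stranded DNA library in Tris/NaCl/DTT/glycerol buffer (30 min, room temperature), washed and crosslinked with 0.1% formaldehyde. Proximity ligation with BsaI/T4 ligase ran for 1 h at 37 °C, before PCR amplification and sequencing on an Illumina NextSeq500. Binding signal is a hexamer's read frequency for a factor divided by its frequency for the tag-only sample.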
# ELK1 = target: T2, ELK1 (Homo sapiens, UniProt P19419 1-428)
# T2 sequence: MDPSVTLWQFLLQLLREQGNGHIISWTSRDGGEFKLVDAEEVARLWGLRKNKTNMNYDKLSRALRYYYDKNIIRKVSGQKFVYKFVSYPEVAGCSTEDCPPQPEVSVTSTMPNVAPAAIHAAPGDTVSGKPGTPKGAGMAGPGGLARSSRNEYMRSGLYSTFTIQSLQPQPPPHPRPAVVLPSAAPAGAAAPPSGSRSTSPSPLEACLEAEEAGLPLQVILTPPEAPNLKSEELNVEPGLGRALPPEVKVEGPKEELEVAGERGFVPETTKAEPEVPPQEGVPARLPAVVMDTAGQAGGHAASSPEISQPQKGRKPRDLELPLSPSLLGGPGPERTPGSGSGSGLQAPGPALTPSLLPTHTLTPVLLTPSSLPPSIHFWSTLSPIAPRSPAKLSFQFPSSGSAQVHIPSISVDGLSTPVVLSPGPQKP
# In short: as §1
# GABPA = target: T3, GABPA (Homo sapiens, UniProt Q06546 1-454)
# T3 sequence: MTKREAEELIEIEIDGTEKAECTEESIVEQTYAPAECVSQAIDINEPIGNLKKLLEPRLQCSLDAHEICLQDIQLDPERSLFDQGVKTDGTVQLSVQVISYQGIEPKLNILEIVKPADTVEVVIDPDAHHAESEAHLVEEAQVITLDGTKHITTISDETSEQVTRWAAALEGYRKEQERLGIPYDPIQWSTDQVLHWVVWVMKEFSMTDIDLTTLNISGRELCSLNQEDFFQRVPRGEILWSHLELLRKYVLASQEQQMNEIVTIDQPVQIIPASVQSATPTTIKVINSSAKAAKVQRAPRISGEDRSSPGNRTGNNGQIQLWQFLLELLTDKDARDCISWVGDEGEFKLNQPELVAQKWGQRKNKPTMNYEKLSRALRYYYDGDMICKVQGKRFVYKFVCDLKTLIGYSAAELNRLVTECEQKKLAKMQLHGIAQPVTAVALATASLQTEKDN
# In short: as §1
# ERG = target: T4, ERG (Homo sapiens, UniProt P11308 1-479)
# T4 sequence: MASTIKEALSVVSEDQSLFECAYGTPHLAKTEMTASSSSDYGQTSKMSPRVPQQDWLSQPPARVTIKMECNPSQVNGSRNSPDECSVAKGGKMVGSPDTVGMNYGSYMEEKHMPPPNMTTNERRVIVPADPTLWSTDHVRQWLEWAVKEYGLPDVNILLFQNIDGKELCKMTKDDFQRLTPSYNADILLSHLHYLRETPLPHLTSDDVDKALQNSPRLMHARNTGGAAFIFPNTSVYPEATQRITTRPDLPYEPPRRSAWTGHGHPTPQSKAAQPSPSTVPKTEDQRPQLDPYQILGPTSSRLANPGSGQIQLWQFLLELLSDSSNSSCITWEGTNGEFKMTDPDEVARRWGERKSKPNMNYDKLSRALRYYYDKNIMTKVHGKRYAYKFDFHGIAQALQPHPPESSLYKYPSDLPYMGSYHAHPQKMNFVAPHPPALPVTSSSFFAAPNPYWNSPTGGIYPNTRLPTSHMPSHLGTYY
# In short: as §1
# ELF1 = ELF1 (Homo sapiens, UniProt P32519 1-619)
# ELF1, sequence (P32519 whole entry): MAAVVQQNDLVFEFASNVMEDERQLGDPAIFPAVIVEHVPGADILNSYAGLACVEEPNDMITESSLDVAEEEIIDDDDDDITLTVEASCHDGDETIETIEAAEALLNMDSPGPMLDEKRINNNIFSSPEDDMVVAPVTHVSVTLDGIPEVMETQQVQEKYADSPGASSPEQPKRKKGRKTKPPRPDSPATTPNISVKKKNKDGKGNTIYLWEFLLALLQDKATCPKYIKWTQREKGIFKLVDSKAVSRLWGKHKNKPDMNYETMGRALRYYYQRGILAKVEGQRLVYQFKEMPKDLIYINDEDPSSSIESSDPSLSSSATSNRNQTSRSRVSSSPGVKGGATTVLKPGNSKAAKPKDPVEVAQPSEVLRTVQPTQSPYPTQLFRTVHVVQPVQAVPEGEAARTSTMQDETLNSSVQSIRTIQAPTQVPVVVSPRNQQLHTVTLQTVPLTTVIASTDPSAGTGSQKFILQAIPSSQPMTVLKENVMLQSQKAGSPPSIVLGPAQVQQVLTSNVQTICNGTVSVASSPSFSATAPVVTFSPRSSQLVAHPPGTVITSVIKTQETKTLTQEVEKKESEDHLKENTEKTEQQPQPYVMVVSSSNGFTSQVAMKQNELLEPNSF
# In short: as §1
# EHF = target: T5, EHF (Homo sapiens, UniProt Q9NZC4 1-300)
# T5 sequence: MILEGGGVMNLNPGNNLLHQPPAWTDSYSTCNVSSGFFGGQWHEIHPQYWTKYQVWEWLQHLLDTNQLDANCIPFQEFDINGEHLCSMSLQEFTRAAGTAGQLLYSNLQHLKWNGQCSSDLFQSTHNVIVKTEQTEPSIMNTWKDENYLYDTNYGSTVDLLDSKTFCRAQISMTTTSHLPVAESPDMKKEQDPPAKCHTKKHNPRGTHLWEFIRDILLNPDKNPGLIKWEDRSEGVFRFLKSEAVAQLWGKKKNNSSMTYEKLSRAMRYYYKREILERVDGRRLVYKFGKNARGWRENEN
# In short: as §1
# SPI1 = SPI1 (Homo sapiens, UniProt P17947 1-270)
# In short: as §1
# SPIB = SPIB (Homo sapiens, UniProt Q01892 1-262)
# SPIB, sequence (Q01892 whole entry): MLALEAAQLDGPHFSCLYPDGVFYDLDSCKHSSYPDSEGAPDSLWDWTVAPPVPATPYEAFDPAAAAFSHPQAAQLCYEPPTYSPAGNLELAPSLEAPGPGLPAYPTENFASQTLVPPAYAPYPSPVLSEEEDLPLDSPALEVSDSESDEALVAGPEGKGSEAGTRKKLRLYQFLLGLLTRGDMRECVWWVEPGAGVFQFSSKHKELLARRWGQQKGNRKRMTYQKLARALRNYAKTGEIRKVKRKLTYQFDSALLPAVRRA
# In short: as §1
# ELK3 = target: T6, ELK3 (Homo sapiens, UniProt P41970 1-407)
# T6 sequence: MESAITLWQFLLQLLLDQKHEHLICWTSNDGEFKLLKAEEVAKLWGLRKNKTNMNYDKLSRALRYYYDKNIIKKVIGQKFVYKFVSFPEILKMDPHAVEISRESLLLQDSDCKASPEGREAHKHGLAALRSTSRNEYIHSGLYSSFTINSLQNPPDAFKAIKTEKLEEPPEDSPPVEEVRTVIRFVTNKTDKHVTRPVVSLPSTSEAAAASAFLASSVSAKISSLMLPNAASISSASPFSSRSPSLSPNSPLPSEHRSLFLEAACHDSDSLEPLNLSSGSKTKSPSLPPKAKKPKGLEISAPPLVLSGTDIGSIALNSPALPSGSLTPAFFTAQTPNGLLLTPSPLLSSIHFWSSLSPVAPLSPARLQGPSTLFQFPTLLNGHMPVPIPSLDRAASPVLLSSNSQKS
# In short: as §1
# FEV = target: T7, FEV (Homo sapiens, UniProt Q99581 1-238)
# T7 sequence: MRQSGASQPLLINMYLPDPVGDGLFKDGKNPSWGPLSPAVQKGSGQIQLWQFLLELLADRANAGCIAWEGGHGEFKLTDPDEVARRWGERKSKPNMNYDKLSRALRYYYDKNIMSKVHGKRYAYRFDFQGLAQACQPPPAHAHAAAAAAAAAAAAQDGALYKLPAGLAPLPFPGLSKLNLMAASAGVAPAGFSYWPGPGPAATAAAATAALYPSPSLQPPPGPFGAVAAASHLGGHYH
# In short: as §1
# ETV5 = ETV5 (Homo sapiens, UniProt P41161 1-510)
# ETV5, sequence (P41161 whole entry): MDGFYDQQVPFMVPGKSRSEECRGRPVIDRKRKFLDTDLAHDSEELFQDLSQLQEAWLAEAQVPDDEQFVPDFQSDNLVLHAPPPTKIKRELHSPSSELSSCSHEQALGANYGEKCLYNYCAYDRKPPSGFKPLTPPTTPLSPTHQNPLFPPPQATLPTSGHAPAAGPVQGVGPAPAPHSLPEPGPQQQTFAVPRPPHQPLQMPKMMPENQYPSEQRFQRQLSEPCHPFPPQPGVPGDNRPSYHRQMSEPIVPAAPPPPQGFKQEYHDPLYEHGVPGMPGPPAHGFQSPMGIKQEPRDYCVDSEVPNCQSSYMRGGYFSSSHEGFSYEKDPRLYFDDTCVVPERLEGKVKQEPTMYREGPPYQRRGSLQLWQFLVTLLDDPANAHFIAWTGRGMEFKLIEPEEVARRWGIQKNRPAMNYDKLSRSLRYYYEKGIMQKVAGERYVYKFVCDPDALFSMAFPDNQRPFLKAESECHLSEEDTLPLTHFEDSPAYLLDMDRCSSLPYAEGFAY
# In short: as §1
# SPIC = target: T8, SPIC (Homo sapiens, UniProt Q8N5J4 1-248)
# T8 sequence: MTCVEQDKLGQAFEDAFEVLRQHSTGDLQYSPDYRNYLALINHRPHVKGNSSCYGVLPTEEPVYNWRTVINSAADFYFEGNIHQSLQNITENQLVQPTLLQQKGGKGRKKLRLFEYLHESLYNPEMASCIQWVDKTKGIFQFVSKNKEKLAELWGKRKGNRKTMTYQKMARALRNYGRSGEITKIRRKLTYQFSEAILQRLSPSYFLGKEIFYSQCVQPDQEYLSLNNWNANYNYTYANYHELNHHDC
# In short: as §1
# ELF4 = ELF4 (Homo sapiens, UniProt Q99607 1-663)
# ELF4, sequence (Q99607 whole entry): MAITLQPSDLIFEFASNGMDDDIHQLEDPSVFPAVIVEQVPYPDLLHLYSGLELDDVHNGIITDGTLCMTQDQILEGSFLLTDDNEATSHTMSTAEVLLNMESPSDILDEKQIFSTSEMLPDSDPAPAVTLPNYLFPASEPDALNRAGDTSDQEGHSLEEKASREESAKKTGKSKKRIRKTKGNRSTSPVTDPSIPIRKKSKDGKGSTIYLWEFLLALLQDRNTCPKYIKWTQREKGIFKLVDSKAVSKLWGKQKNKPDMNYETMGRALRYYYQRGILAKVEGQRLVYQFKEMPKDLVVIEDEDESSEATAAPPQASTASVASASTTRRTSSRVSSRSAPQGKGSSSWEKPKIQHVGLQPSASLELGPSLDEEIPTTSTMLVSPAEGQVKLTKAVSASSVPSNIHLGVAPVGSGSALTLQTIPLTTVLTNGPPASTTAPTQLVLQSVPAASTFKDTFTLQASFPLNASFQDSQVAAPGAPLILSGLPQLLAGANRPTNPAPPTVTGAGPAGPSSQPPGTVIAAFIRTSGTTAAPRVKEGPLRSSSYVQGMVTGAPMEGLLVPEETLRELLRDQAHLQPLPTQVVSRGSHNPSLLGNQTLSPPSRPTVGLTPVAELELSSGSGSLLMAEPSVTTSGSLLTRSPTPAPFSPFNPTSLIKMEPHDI
# In short: as §1
# ELK4 = target: T9, ELK4 (Homo sapiens, UniProt P28324-2 1-405)
# T9 sequence: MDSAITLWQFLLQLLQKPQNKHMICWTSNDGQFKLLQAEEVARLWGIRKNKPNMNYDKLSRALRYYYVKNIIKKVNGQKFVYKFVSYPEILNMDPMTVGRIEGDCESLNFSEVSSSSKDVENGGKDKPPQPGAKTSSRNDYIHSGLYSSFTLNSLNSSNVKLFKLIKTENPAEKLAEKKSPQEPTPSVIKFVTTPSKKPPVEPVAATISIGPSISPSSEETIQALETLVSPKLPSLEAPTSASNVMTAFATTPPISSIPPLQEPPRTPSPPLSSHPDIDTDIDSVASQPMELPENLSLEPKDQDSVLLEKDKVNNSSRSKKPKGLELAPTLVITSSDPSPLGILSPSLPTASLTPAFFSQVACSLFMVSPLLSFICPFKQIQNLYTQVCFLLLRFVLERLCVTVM
# In short: as §1
# ETV2 = target: T10, ETV2 (Homo sapiens, UniProt O00321 1-342)
# T10 sequence: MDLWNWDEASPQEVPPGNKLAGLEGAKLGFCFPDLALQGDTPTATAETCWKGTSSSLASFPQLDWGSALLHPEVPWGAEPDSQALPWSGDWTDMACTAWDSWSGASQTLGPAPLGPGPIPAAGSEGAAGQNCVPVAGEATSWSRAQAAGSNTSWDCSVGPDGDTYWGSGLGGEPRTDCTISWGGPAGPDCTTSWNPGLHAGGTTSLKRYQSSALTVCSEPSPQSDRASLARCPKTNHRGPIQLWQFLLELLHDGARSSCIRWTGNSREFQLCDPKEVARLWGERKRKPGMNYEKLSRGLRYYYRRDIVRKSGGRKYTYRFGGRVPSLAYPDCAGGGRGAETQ
# In short: as §1
# ELF3 = target: T11, ELF3 (Homo sapiens, UniProt P78545 1-371)
# T11 sequence: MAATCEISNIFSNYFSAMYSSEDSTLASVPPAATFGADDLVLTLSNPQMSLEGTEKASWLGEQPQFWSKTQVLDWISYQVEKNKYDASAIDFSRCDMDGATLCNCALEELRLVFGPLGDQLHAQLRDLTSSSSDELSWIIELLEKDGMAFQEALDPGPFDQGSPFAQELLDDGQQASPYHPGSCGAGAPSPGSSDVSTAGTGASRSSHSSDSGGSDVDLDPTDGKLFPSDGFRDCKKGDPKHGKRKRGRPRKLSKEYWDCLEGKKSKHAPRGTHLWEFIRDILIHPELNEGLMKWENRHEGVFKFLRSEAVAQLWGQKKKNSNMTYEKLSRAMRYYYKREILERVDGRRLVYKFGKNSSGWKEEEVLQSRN
# In short: as §1
# ETV1 = ETV1 (Homo sapiens, UniProt P50549 1-477)
# ETV1, sequence (P50549 whole entry): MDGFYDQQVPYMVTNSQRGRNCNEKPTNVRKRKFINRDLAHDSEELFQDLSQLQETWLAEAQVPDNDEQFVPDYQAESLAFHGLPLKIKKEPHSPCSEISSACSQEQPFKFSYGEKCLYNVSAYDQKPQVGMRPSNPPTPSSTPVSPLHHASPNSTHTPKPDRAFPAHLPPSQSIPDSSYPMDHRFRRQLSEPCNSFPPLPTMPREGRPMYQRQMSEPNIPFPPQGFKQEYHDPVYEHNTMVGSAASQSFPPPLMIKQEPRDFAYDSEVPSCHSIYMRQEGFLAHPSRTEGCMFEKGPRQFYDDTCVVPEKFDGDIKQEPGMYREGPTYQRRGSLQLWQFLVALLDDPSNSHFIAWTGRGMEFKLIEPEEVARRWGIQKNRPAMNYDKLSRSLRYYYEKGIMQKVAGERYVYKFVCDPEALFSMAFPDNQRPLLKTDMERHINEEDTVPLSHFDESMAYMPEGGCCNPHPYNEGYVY
# In short: as §1
Sequence,binding signal (FLI1),binding signal (ELK1),binding signal (GABPA),binding signal (ERG),binding signal (ELF1),binding signal (EHF),binding signal (SPI1),binding signal (SPIB),binding signal (ELK3),binding signal (FEV),binding signal (ETV5),binding signal (SPIC),binding signal (ELF4),binding signal (ELK4),binding signal (ETV2),binding signal (ELF3),binding signal (ETV1)
GTTTCA,"1.34 fold enrichment (6-mer frequency, TF over GST control)","1.27 fold enrichment (6-mer frequency, TF over GST control)","1.35 fold enrichment (6-mer frequency, TF over GST control)","1.3 fold enrichment (6-mer frequency, TF over GST control)","1.4 fold enrichment (6-mer frequency, TF over GST control)","1.3 fold enrichment (6-mer frequency, TF over GST control)","1.32 fold enrichment (6-mer frequency, TF over GST control)","1.24 fold enrichment (6-mer frequency, TF over GST control)","1.44 fold enrichment (6-mer frequency, TF over GST control)","1.31 fold enrichment (6-mer frequency, TF over GST control)","1.26 fold enrichment (6-mer frequency, TF over GST control)","1.06 fold enrichment (6-mer frequency, TF over GST control)","1.33 fold enrichment (6-mer frequency, TF over GST control)","1.28 fold enrichment (6-mer frequency, TF over GST control)","1.15 fold enrichment (6-mer frequency, TF over GST control)","1.28 fold enrichment (6-mer frequency, TF over GST control)","1.43 fold enrichment (6-mer frequency, TF over GST control)"
CCTTGT,"1.33 fold enrichment (6-mer frequency, TF over GST control)","1.29 fold enrichment (6-mer frequency, TF over GST control)","1.25 fold enrichment (6-mer frequency, TF over GST control)","1.37 fold enrichment (6-mer frequency, TF over GST control)","1.23 fold enrichment (6-mer frequency, TF over GST control)","1.24 fold enrichment (6-mer frequency, TF over GST control)","1.25 fold enrichment (6-mer frequency, TF over GST control)","1.28 fold enrichment (6-mer frequency, TF over GST control)","1.18 fold enrichment (6-mer frequency, TF over GST control)","1.09 fold enrichment (6-mer frequency, TF over GST control)","1.32 fold enrichment (6-mer frequency, TF over GST control)","1.11 fold enrichment (6-mer frequency, TF over GST control)","1.29 fold enrichment (6-mer frequency, TF over GST control)","1.37 fold enrichment (6-mer frequency, TF over GST control)","1.03 fold enrichment (6-mer frequency, TF over GST control)","1.08 fold enrichment (6-mer frequency, TF over GST control)","1.26 fold enrichment (6-mer frequency, TF over GST control)"
